Growth data for 30 molecules are collected here from PubChem BioAssay (NCI).

About 83,000 compounds went through this panel and 20% of them were active in at least one assay; those are over-represented in the sample as a whole.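 Cells were grown in 96-well plates and exposed to the test compound at a single concentration for 48 hours; results are reported as percent growth, with values below 10 considered active.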 Active and inactive are the calls of the source.

The test system of the assay is SNB-19 CNS. Nature of the assay: NCI-60 one-dose screen, 48 h (100 = growth as untreated, 0 = no growth, -100 = all killed). Conditions: 10 µM unless noted.
With `Cc1ccc(NC(=O)c2ccc(CN3CCN(C)CC3)cc2)cc1Oc1ccc(-c2[nH]nc3ncnc(N)c23)cc1`, the growth is 104% (inactive).
As for `CCCn1cnc2c(c1=N)C(c1ccc(Cl)cc1)c1sc3c(C)cccc3c1O2` (stereo not given), the figure is 26.5% (inactive).
Under `C=C(C=O)[C@@H]1CC[C@]2(C)[C@H](CC=C3[C@H]4[C@@H](C)[C@H](C)CC[C@]4(C(=O)OC)CC[C@]32C)[C@@]1(C)CCC#N` stands 25.2% (inactive); under `NC(N)=Nc1ccc(Oc2cccc(NC(N)=Nc3ccc(I)cc3F)c2)cn1`, 26.3% (inactive).
For `Cc1occc1-c1nc2s/c(=C/c3ccc(-c4cc(C(F)(F)F)ccc4Cl)o3)c(=O)n2n1`, the growth was 98.5% (inactive).
As to `C[C@H]1c2[nH]c3ccccc3c2C[C@H]2C(=O)N(CCCCCCC(=O)NO)CC(=O)N21`, the growth was 84.8% (inactive).
As for `COc1ccc(-c2cc(-c3ccc(Cl)cc3)c(C#N)c(=O)n2Cc2ccc(C(=O)O)cc2)cc1`, the figure is 90.1% (inactive).
In the case of `O=C1[C@H]2Cc3c([nH]c4ccccc34)[C@@H](c3ccc(Cl)cc3)N2C(=O)CN1C1CCN(Cc2ccccc2)CC1`, the growth was 66.5% (inactive).
As for `COc1cc(-c2nn(C(C)(C)C)cc2-c2ccnc(NCCCNS(=O)(=O)c3ccc(C)cc3)n2)ccc1Cl`, the growth is 100% (inactive).
In the case of `CCCCNNC(=O)c1ccc(-c2cccc(F)c2F)cc1`, the growth was 54.6% (inactive).
In the case of `CC1(C)CC[C@]2(C(=O)N3CCOCC3)CC[C@]3(C)C(=CC[C@@H]4[C@@]5(C)C/C(=C/c6ccccn6)C(=O)C(C)(C)[C@@H]5CC[C@]43C)[C@@H]2C1`, the growth is 88% (inactive).
In the case of `O=S(=O)(NCCNc1nccc(-n2cnc3ccccc32)n1)c1ccc(Br)cc1`, the growth is 101% (inactive).
Turning to `CC1(C)CC[C@]23CC[C@]4(C)[C@H](CC[C@@H]5[C@@]6(C)CCCN(CO)C(C)(C)[C@@H]6CC[C@]54C)[C@H]2[C@H]1OC3`, the growth was 56.6% (inactive).
As to `O=C1[C@H]2Cc3c([nH]c4ccccc34)[C@@H](c3ccc(Br)cc3)N2C(=O)CN1C1CCN(CC2CCCCC2)CC1`, the growth was 4.34% (active).
As for `COc1ccc([C@H]2c3[nH]c4ccccc4c3C[C@H]3C(=O)N(C4CCN(Cc5c(Cl)cccc5Cl)CC4)CC(=O)N23)c(OC)c1`, the figure is 95.5% (inactive); as for `NS(=O)(=O)c1ccc(Nc2nc(Nc3ccccc3)nc3nnc(SCC(=O)NC4CCCCC4)n23)cc1`, 101% (inactive).
As for `O=C(NNc1nc2cc(F)ccc2n2c(CN3CCC(O)C3)ccc12)c1cnccn1` (stereo not given), the growth is 22.3% (inactive).
As for `CCN(CC)c1cn(-c2ccc(S(N)(=O)=O)cc2)nn1`, the figure is 102% (inactive).
Under `O=[N+]([O-])c1cc(/C=N/Nc2nc(N/N=C/c3ccc(Cl)c([N+](=O)[O-])c3)nc(N3CCCCC3)n2)ccc1Cl` stands 72.6% (inactive).
As for `CC(=O)Nc1cccc(Nc2nc(N[C@@H](C)c3ccccc3)c3ccccc3n2)c1`, the growth is 20.6% (inactive).
As for `COc1ccc(COc2ccc(/C=C3\C(=O)Nc4ccccc43)cc2OC)cc1`, the figure is 97.3% (inactive); as for `CCNC(=O)Oc1ccc(/C(=C(/C)c2ccccc2)c2ccc(OCCN3CCCCCC3)cc2)cc1`, 12.7% (inactive).
For `COc1cc(/C=N/NC(=O)c2cn(C3CC3)c3c(OC)c(N4CC5CCCNC5C4)c(F)cc3c2=O)ccc1O` (stereo not given), the growth is 26.2% (inactive).
Take `CC(C)c1ccc(NCc2cn(-c3ccc(C(=O)O)cc3)nc2-c2cc(C(F)(F)F)cc(C(F)(F)F)c2)cc1`: the growth is 83.8% (inactive).
Regarding `C[C@@H]1C[C@H]2C(=O)O[C@@H](C)C(NC(=O)[C@H](Cc3cc(F)cc(F)c3)NC(=O)Nc3ccc(Cl)cc3F)C(=O)N3CCC[C@H]3C(=O)N3CCCC[C@H]3C(=O)N[C@@H](CO)C(=O)N2C1` (stereo not given in full), the growth was 28.1% (inactive).
Under `CC(=O)O[C@@H]1C(=O)N(c2cnccn2)[C@H]1c1ccccc1[N+](=O)[O-]` stands 41.8% (inactive); under `C=C1CC[C@@H]2[C@]3(C)COC(c4ccccc4)O[C@@H]3CC[C@@]2(C)[C@@H]1C/C=C1/C(=O)OC[C@H]1O` (stereo not given in full), 97% (inactive); under `Nc1nc(-c2cccc([N+](=O)[O-])c2)c(N=Nc2cccc([N+](=O)[O-])c2)s1`, 20.9% (inactive).
Turning to `Nc1cc(F)ccc1NC(=O)c1ccc(NC(=O)C/C=C/c2cccnc2)cc1`, the growth was 46.7% (inactive).
As for `CCc1nn2c(C)cc(C)nc2c1Cc1ccc(/C=C/CN2CCN(CCOCCOCCN3CCN(C/C=C/c4ccc(Cc5c(CC)nn6c(C)cc(C)nc56)cc4)CC3)CC2)cc1`, the figure is 17.7% (inactive).
